Assay outcomes: PubChem, National Center for Advancing Translational Sciences (NCATS)
In the library only some 7.4% were active in any assay of this set; here they are far more common.
FLuc counter: qHTS profiling assay for firefly luciferase inhibitor/activator using purifed enzyme and Km concentrations of substrates (counterscreen for miR-21 project); purified FLuc, Km substrates, luminescence inhibition; 360,000 tested, 6.9% active; AID 588342, 2011; Potency, µM (highest dose often 57.5 µM), without a hit: at the top dose activity change, negative = inhibition, actives largely listed as inhibitors;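 also: plate controls were vehicle for no effect and reference inhibitor for full effect; nearly all actives have a fitted effect of over 55% in size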
Target sequence (P08659 whole entry, looked up): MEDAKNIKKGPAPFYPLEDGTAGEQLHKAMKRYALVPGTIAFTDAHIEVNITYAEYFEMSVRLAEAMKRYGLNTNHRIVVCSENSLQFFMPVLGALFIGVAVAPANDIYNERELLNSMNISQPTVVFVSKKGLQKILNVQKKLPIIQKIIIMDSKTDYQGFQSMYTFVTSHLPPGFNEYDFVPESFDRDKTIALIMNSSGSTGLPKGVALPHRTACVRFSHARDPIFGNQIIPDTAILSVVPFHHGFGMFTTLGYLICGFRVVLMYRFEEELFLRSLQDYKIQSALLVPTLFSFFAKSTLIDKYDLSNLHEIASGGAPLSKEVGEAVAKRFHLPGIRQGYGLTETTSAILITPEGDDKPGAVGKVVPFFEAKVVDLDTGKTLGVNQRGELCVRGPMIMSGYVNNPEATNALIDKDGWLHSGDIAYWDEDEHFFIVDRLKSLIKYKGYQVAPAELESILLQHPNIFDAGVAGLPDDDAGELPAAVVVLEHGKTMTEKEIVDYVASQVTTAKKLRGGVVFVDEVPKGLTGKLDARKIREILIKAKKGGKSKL
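Purified P. pyralis luciferase, 10 nM final, with Km-level 10 uM D-luciferin and 10 uM ATP in 50 mM Tris acetate pH 7.5, 10 mM Mg acetate, 0.01% Tween-20, 0.05% BSA; 6-point qHTS titration about 60 µM downward; luminescence read.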
SMN2 splice enh: qHTS Assay for Enhancers of SMN2 Splice Variant Expression. HEK293 SMN2-luciferase splicing reporter, luminescence, 30-36 h. Potency, µM (series often up to 46.1 µM), for the others: at the top dose activity change, positive = activation, actives largely listed as activators. 210,000 tested, 2.8% active. AID 1458, 2008; also: % of control where 0% means no effect; nearly all actives have a fitted effect of over 55% in size
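HEK293 cells carry an SMN2 […]–luciferase reporter in which exon 7 inclusion puts luciferase in frame. Cells were plated 10-12 h before compound addition, then incubated 30-36 h at 37C. ONE-Glo luminescence was read; sodium butyrate at 4.5 mM final served as control.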
ELG1 genotoxic: qHTS screen for small molecules that induce genotoxicity in human embryonic kidney (HEK293T) cells expressing luciferase-tagged ELG1 | HEK293T ELG1-luciferase reporter, luminescence, 16 h | Potency, µM (series often up to 46 µM), without a hit: at the highest dose activity change, positive = activation, usual class: activators | 330,000 tested, 1.3% active | AID 504466, 2011; also: % of control where 0% means no effect; nearly all actives have a fitted effect of over 60% in size
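Reporter readout depends on ELG1 protein level, which increases with genetic stress. After 16 hr compound exposure at 37 °C, luciferase activity was quantified using ONE-Glo.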
NPC1 promoter act: qHTS Assay for NPC1 Promoter Activators; Huh7 NPC1 promoter luciferase reporter, 24 h; Potency, µM (series often up to 9.22 µM), for the others: at the top dose activation, most hits filed as activators; 320,000 tested, 2.4% active; also: % of control where 0% means no effect; nearly all actives have a fitted effect of over 60% in size
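Quantitative HTS used a cell-based reporter: Huh7 cells stably bearing the NPC1 promoter upstream of luciferase were treated with compounds for 24 h, and promoter activation was read as luminescence.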
Rab9 promoter act: qHTS Assay for Rab9 Promoter Activators; Huh7 Rab9 promoter-luciferase reporter, luminescence, 24 h; Potency, µM (series often up to 9.22 µM), inactives show top-dose activation, negative = inhibition, usual class: activators; 320,000 tested, 2.8% active; also: % of control where 0% means no effect; nearly all actives have a fitted effect of over 60% in size
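Steps: seed 1500 Huh7 Rab9-luc cells per well, rest 2 h at 37 °C; add compound in DMSO; incubate 24 h; add luciferase reagent, 10 min ambient; read luminescence.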
The depositor's hits bear a star; ? = inconclusive; . = no result shown; [ ] = another dose, or the depositor's remark. Calls follow the shape of the dose curve; as a rule, active = well fitted curve in the direction sought with a large enough effect; inconclusive = small, poorly fitted or top-dose-only effect, or another doubt; inactive = no such curve, though single readings can be large; an effect the other way counts as inactive or inconclusive. Potency is read from the fitted curve at half-maximal effect.

SMILES	FLuc counter	SMN2 splice enh	ELG1 genotoxic	NPC1 promoter act	Rab9 promoter act
COc1ccc(N2CCN(C(=O)COc3ccc4ccccc4c3)CC2)cc1	-2.1%	1.4%	0.3%	-3.0%	-1.0%
O=C(NC(O)C(=O)c1ccccc1)c1ccc(F)cc1 (stereo not given)	-0.4%	.	3.2%	1.2%	-1.4%
CC(=O)c1sc(NC(=O)C2(F)C(F)(F)C(F)(F)C(F)(F)C(F)(F)C2(F)F)nc1C	?	-56.8%	-9.9%	-36.3%	-45.7%
CCOC(=O)Cc1csc(NC(=S)NC(=O)c2ccc([N+](=O)[O-])cc2)n1	?	-11.1%	-2.1%	0.0%	-2.3%
CN(C)c1ccc(NC(=O)c2ccc3nc[nH]c3c2)cc1	13.5µM*	.	?	?	?
CCCCCCSc1ccc([C@H]2N[C@@](C)(C(=O)OC)[C@H]3C(=O)N(C)C(=O)[C@@H]23)cc1	?	.	-6.9%	-2.9%	-1.7%
CC1=NN(c2nc3ccccc3[nH]2)C(=O)/C1=C/N(C)C	2.13µM*	.	-9.7%	1.78µM*	1.41µM*
O=C(CN1C(=O)NC2(CCOc3ccccc32)C1=O)c1ccc(Cl)s1 (stereo not given)	.	.	-1.1%	-0.4%	-6.9%
CCOc1ccc2nc(NC(=O)C3CSC4(C)CCC(=O)N34)sc2c1 (stereo not given)	21.3µM*	.	1.2%	1.1%	19.5%
O=C(OCC(=O)N1CCN(C(=O)c2ccco2)CC1)c1ccccc1C(=O)c1ccccc1	-0.5%	-7.8%	-1.7%	-2.1%	-4.1%
Nc1cc(-c2ccc(Cl)cc2)nn1-c1ccccc1	6.01µM*	14.1µM*	?	3.16µM*	3.16µM*
C=CCN1c2ccccc2[C@]23C[C@@H](C(=O)OC)N(S(=O)(=O)c4ccc(C#N)cc4)C2=NC(C(=O)OC)=C(C(=O)OC)[C@H]13	.	-1.0%[9.22 µM]	.	.	.
Fc1ccc(/C=C/c2nnc(-c3cccs3)o2)cc1	2.69µM*	12.6µM*	10.3µM*	2.24µM*	1.12µM*
O=C(Nc1ccccc1)Nc1ncc([N+](=O)[O-])s1	1.51µM*	3.98µM*	?	?	?
Cc1ccccc1CN1C(=O)C(O)(CC(=O)c2cccc(Br)c2)c2ccccc21 (stereo not given)	1.6%	-6.2%	.	.	.
Cc1occc1C(=O)N/N=C/c1cccc2ccccc12	5.36µM*	.	7.3µM*	?	2.24µM*
COc1ccccc1-c1cc(C(=O)N/N=C/c2ccoc2)c2ccccc2n1	?	.	1.7%	-1.5%	2.1%
COc1ccc(C(=O)Nc2cc(OCc3ccccc3)c(Cl)cc2Cl)cc1	1.3%	-14.7%	-2.9%	-2.5%	0.1%
COc1ccc(N2CSC3=C(C#N)C(c4cc(OC)c(OC)cc4OC)CC(=O)N3C2)c(OC)c1 (stereo not given)	?	-8.1%	4.8%	0.8%	0.4%
CC(C)(C)OC(=O)NCCCC[C@H](NC(=O)c1nc[nH]c1C(=O)N1CCN(c2ccccc2)CC1)C(=O)OC(C)(C)C	-0.4%	.	-10.5%	-2.3%	-2.7%
CC(C)(C)NC(=O)Nc1ccc2nccnc2c1	23.9µM*	?	?	3.55µM*	3.55µM*
Cc1nc(COc2ccc(C(=O)NCc3ccccc3CN3CCCCC3)cc2)cs1	-20.1%	.	-1.9%	-1.1%	-6.9%
O=C(OCc1ccc(Cl)c(Cl)c1)c1ccc[nH]1	23.9µM*	.	?	?	?
Cc1cc(SCC(=O)NCc2ccc(Cl)cc2)nc(=O)[nH]1	-3.2%	.	.	.	.
CC(C)Oc1ccc(C(=O)OCC(=O)N2CCCc3ccccc32)cc1	-22.6%	.	-0.7%	10.7%	3.5%
SMILES	FLuc counter	SMN2 splice enh	ELG1 genotoxic	NPC1 promoter act	Rab9 promoter act
COc1ccc(S(=O)(=O)N2CC(C)N(C(=O)N(C)C)C2C(C)C)cc1 (stereo not given)	-1.5%	.	-15.4%	-4.1%	-2.1%
O=C(CSc1nc2ccsc2c(=O)n1-c1ccc(Br)cc1)NCc1ccc(Cl)cc1	6.0%	.	.	.	.
O=C(Cc1coc2cc(O)ccc12)NNC(=O)c1cccs1	.	.	1.3%	.	.
O=C(Nc1ccc2c(c1)Cc1ccccc1-2)c1cccnc1	6.75µM*	.	-0.8%	?	3.16µM*
COc1ccc2ccccc2c1CNC(C)CCc1ccccc1 (stereo not given)	0.2%	.	-3.3%	0.2%	-6.6%
O=C(COC(=O)c1ccc(F)c(S(=O)(=O)N2CCOCC2)c1)c1ccc(Cl)cc1	8.49µM*	.	-1.2%	-1.6%	2.2%
O=C(CSc1nc(=O)n(Cc2ccncc2)c2c1CCC2)Nc1ccc(F)cc1F	-1.3%	.	.	.	.
N/C(=N\OC(=O)c1ccco1)c1ccccn1	8.49µM*	?	?	19.9%	29.2%
Cc1cccnc1NC(=S)Nc1ncccc1C	13.5µM*	.	?	1.26µM*	0.708µM*
O=C(NCc1ccco1)c1ccc(Cn2c(SCc3ccccc3)nc3cccnc32)cc1	6.75µM*	.	.	.	.
Cn1nc(C(=O)Nc2nc3ccccc3[nH]2)c2ccccc2c1=O	-16.9%	13.8%	3.5%	12.8%	?
CC(C)(C)n1ncc2c(=O)n(CC(=O)NCc3ccccc3)cnc21	4.78µM*	2.82µM*	?	0.447µM*	?
S=c1[nH]nc(-c2cc(-c3ccccc3)n[nH]2)n1/N=C/C=C/c1ccco1	13.5µM*	.	4.9%	-2.8%	-0.5%
COc1ccc(NC(=O)Nc2cc(C)ccc2OC)cc1	?	-9.7%	20.6%	0.4%	-5.2%
COc1cccc2cc(-c3cn4c(n3)sc3cc(F)ccc34)c(=O)oc12	2.39µM*	.	.	.	.
CC(=O)Nc1ccc2c(c1)nc1n2CCN(C2CCCCC2)C1	23.9µM*	12.6µM*	?	3.55µM*	2µM*
O=C(Nc1ccccc1)O/N=C/c1ccc(F)cc1	2.39µM*	.	?	0.631µM*	0.794µM*
CC1CC(C)CN(C(=S)SCc2nc(N)nc(Nc3ccccc3)n2)C1 (stereo not given)	-6.5%	.	-3.4%	0.8%	-4.5%
COc1ccc(C(=O)N2CCNC(=O)C2)cc1S(=O)(=O)Nc1ccc(Br)cc1	-1.0%	.	0.6%	-4.7%	-0.8%
O=C(NCc1cccs1)c1cc(-c2ccccc2)on1	?	25.1µM*	7.31µM*	2.51µM*	2.51µM*
O=C(COc1ccccc1)Nc1c2c(nn1-c1ccccc1)CS(=O)C2 (stereo not given)	3.6%	.	1.1%	-0.2%	-0.8%
COc1cccc(/C=N/N2CCN(c3ccccc3OC)CC2)c1	12µM*	12.6µM*	16.4µM*	?	3.16µM*
CCSc1nnc(NC(=O)CSc2nc3c(cc2C#N)CCCC3)s1	12µM*	7.94µM*	13.0%	1.78µM*	3.16µM*
O=C1S/C(=C\c2ccc(N3CCOCC3)o2)C(=O)N1c1ccccc1	?	17.5%	?	?	?
Cc1ccc(-n2ncc3c(N(C)C)ncnc32)cc1Cl	0.757µM*	.	.	.	.
O=C(/C=C/Nc1ccccc1)c1ccc(Oc2ncccn2)cc1	2.13µM*	?	?	1.41µM*	2.24µM*
CC(=O)Nc1ccc(-c2csc(N3CCC(C(N)=O)CC3)n2)cc1	-11.3%	.	.	.	.
